Hit rate of the full screen: of about 130,000 compounds, about 2,500 (1.9%) were called active. The sample holds actives, similar compounds and a random draw of the others, so the mix is not that of the screen.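 The calls were made as follows: active = signal ratio slope over the read window, or its plate-corrected B-score, at least 3 SD from the plate mean, either direction; inactive = the rest.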
Each compound was assayed against ATP-sensitive inward rectifier potassium channel 1 (Homo sapiens) (UniProt P48048) (assay: ROMK potassium channel modulators, primary screen, cell-based, thallium flux, MLSMR library (AID 1918;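 also: B-score of the F/F0 ratio slope over 7 to 12 s after thallium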)). Conditions: Tet-inducible ROMK, thallium flux fluorescence; at 10 µM; actives lie on both sides.
Sequence of ATP-sensitive inward rectifier potassium channel 1 (Homo sapiens) (P48048 whole entry, looked up): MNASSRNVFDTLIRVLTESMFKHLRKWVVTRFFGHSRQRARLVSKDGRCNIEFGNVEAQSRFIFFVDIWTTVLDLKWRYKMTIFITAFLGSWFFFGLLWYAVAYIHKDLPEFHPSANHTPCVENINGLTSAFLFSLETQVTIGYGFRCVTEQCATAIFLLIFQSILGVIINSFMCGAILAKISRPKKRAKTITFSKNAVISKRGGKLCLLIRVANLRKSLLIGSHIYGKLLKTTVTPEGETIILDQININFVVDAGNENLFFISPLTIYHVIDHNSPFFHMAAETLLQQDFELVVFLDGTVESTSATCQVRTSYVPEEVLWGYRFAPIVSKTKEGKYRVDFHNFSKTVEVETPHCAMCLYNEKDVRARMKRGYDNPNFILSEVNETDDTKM

B-score, inactive:
CN(C)CC(O)COc1ccc(C(C)(C)c2ccc(OCC(O)CN(C)C)cc2)cc1 (stereo unspecified) -0.0221
CCOC(=O)C1CCN(S(=O)(=O)c2cc(F)ccc2OC)CC1 -0.346
CCC1CCCCN1S(=O)(=O)Cc1ccccc1Cl (stereo unspecified) -1.11
C=C(C)C1CC=C(C)/C(=N/NC(=O)CCCNc2cccc(C)c2)C1 (stereo unspecified) 1.1
O=C(/C=C/c1c(F)cccc1Cl)Nc1nn[nH]n1 -0.796
COc1ccc(-c2nc(CN3CCN(c4ncccn4)CC3)c(C)o2)cc1C -0.768
O=C(Nc1cccc(Cl)c1N1CCOCC1)c1ccc2c(c1)OCCO2 -0.937
S=C(NCc1ccc2c(c1)OCO2)NCc1ccco1 -0.541
COc1ccc(Cl)cc1C(=O)NNC(=S)NC(=O)/C=C/c1ccco1 1.26
COc1cccc(NC(=O)CC2C(=O)NCCN2C(=S)Nc2ccc(F)cc2)c1 (stereo unspecified) -0.0401
COc1ccc(NC(=O)C(C)SCc2ccccc2)cc1 (stereo unspecified) 0.339
CCCC(=O)NC(=S)Nc1ccc(CN2CCOCC2)cc1 0.069
CCC(C)(C)NC(=O)C(c1ccccn1)N(C(=O)c1csnn1)c1ccccc1 (stereo unspecified) 0.633
Cc1ccc(S(=O)(=O)NCC(=O)N2CCN(c3ccccn3)CC2)cc1 0.248
Cc1ccc(-c2csc(NNC(=O)c3ccccc3)n2)cc1 -0.0341
Cc1ccc([N+](=O)[O-])c(OCCCNCC(C)O)c1 (stereo unspecified) -0.00821
COCCNC(=O)/C(C#N)=C/c1nc(N(C)C)n(-c2ccc(F)cc2)c1Cl -0.0358
Cc1ccc(SCCC(=O)NCc2ccccn2)cc1 -0.142
COc1cccc(C2Nc3cccc4cccc(c34)N2)c1 -0.051
Cc1cc(C(=O)N/N=C\C(Br)=C\c2ccccc2)c(C)o1 -0.321
COc1cccc(NC(=O)COC(=O)CCOc2ccccc2OC)c1 2.55
NC(=O)C1(C(N)=O)OC1c1ccc(Cl)cc1Cl (stereo unspecified) 0.219
O=C(CN1CCCCC1)Nc1ccccc1Cl 1.02
O=C(Nc1cccnc1)c1ccc(Cl)c([N+](=O)[O-])c1 0.478
COC(=O)CNC(=O)c1ccccc1F 0.963
CC(NC(=O)COC(=O)c1cc(=O)[nH]c2ccccc12)c1ccccc1 (stereo unspecified) -0.0559
COCc1c(N)c(C)nc(Cl)c1C#N 0.228
O=C1[C@@H]2C(c3cccnc3)=NO[C@@H]2C(=O)N1c1ccc(Cl)cc1Cl 0.0407
Cc1nn(CC(=O)Nc2ccc3c(c2)OCO3)c(C)c1[N+](=O)[O-] 0.634
CCNC(=O)COC(=O)/C=C/c1c(C)nn(Cc2cccc(OC)c2)c1Cl -0.509
CCOc1ccc(Br)cc1S(=O)(=O)N1CCC(C(=O)O)CC1 -0.0303
COc1ccccc1C(=O)N1CC2(C)CC1CC(C)(C)C2 (stereo unspecified) -0.0792
CCn1cc(C(=O)NCc2ccc3c(c2)OCO3)c2cc(OC)c(OC)cc2c1=O 2.18
CCOC(=O)c1sc(=S)n(-c2cccc(OC)c2)c1N -0.158
CCN(CC)C(=O)CN(c1cccc(OC)c1)S(=O)(=O)c1ccc(C)cc1 0.523
CC(=O)Nc1ccc(OCCC[n+]2cccc(C(=O)[O-])c2)cc1 0.158
CN(C)C(=O)c1cccn(Cc2cccc(C(F)(F)F)c2)c1=O 0.481
CCc1nc2ccccc2c(C(=O)NCc2ccc(OC)cc2)c1C 0.0138
O=C(CSc1nc2ccccc2o1)N/N=C/c1ccccc1C(=O)O 0.754
CC(C)OCCCNc1ncnc2c1[nH]c1ccc(F)cc12 -2.49
CCN(CC(=O)NCc1cccs1)S(=O)(=O)c1ccc(NC(C)=O)cc1 -0.12
c1ccc(C2c3[nH]c4ccccc4c3CCN2Cc2cccn2-c2cccnc2)nc1 (stereo unspecified) -0.00648
N#C/C(C(=S)Nc1ccccc1)=C1/NN=C(N2CCOCC2)N1c1ccccc1 0.219
COc1cc2nc(CN(C)Cc3ccc(F)cc3)[nH]c(=O)c2cc1OC 0.927
CCOC(=O)C1CCN(C(=O)c2ccccc2N(C)S(=O)(=O)c2ccccc2)CC1 0.0133
Nc1ncnc(Nc2cccc(Cl)c2Cl)n1 -0.357
Cc1cc(C)c(C(N)=O)c(Cl)n1 0.133
Cc1csc(NC(=O)CSc2ccc(-c3ccc(F)cc3)nn2)n1 -0.896
CCCN(Cc1cc2cccc(C)c2[nH]c1=O)S(C)(=O)=O -0.178
O=C(N/C(=C\c1ccc(F)cc1)C(=O)N1CCCCCC1)c1ccccc1 0.658

B-score, active:
O=C(Cn1nc(CNc2ccc(Cl)cc2)[n+]2c1CCCCC2)c1ccc(Cl)cc1 -3.24
CN(C)c1ccc(C=C2C(=O)OC3(CCCC3)OC2=O)cc1 -4.03
CC(=O)Nc1cccc(OCC(=O)/C=C2\N(C)c3ccccc3C2(C)C)c1 -3.01
CC(C)(c1ccccc1)c1ccc(OCCN)cc1 -2.62
CCCN(CCC)CC(O)COc1ccccc1C(=O)Nc1ccccc1 (stereo unspecified) -3.37
CCOC(=O)C1=C(C)N=c2s/c(=C\C(=O)OC)c(=O)n2C1c1ccc(OC)cc1 (stereo unspecified) -6.39
Cn1c(CNc2nc(-c3ccccc3)cs2)nnc1SCC(=O)c1ccccc1 -4.43
O=C(Nc1cccc(C(F)(F)F)c1)c1ccc(N2CCNCC2)c([N+](=O)[O-])c1 -4.07
Cc1ccc(C(=O)C[n+]2cc(-c3ccccc3)n3c2CCCCC3)cc1 -3.3
O=C(O)c1ccc2c(c1)C(=O)N(c1ccc(/C=C/C(=O)c3ccccc3)cc1)C2=O -2.93
CCOC(=O)c1sc(=S)n2c1[nH]c(=O)c1ccc(C(=O)OC)cc12 6.64
CN1CCN(c2ccc(S(=O)(=O)N3CCCCC3)cc2NC(=O)Cc2ccccc2F)CC1 -4.06
CN(c1ccccc1)c1ccc(/C=c2\s/c(=C(/C#N)C(=O)C(C)(C)C)n(Cc3ccco3)c2=O)cc1 -5.56
Cc1nc2ccccc2nc(=O)c1NNc1ccc([N+](=O)[O-])cc1 3.6
CCCCc1nc(NCCN)c(C#N)c2c1CSC(C)(C)C2 -3.92
COc1cc2c(cc1O)C(SC)=NC(C)(C)C2 -6.55
